# Measurements from ChEMBL document CHEMBL1961873, “Compounds: GSK PKIS; Assays: Nanosyn kinase panel” (2012).
# How the values were obtained:
# [1] = target: High affinity nerve growth factor receptor (Homo sapiens) (UniProt P04629); conditions: at 1 µM;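 further: each value is the mean percent inhibition of TRKA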
# [2] = target: BDNF/NT-3 growth factors receptor (Homo sapiens) (UniProt Q16620); conditions: at 0.1 µM
# [3] = target: BDNF/NT-3 growth factors receptor (Homo sapiens) (UniProt Q16620); conditions: at 1 µM
# [4] = target: NT-3 growth factor receptor (Homo sapiens) (UniProt Q16288); conditions: at 0.1 µM
# Chain of NT-3 growth factor receptor (Homo sapiens) (Q16288 32-839 limits assumed): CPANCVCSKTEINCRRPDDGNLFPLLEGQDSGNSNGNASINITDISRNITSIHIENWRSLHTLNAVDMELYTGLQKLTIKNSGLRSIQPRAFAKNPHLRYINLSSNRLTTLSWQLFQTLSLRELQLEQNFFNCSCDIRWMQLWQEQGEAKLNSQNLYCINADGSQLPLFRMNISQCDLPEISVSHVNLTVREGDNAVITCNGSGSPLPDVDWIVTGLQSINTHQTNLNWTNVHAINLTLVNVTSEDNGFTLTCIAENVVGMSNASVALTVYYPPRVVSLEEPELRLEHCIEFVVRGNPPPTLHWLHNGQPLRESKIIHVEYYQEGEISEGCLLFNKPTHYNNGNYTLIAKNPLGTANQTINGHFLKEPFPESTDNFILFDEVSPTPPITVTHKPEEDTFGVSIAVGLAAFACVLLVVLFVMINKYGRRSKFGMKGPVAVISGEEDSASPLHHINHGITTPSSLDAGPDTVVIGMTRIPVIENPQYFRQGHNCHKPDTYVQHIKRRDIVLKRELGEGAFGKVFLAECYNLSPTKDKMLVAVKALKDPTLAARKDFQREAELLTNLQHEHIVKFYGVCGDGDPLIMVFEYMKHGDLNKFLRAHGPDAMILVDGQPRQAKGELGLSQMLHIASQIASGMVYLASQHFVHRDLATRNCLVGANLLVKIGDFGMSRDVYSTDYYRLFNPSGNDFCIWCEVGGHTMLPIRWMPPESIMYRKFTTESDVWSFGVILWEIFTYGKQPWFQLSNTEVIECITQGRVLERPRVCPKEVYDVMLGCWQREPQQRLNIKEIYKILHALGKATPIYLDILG
# [5] = target: NT-3 growth factor receptor (Homo sapiens) (UniProt Q16288); conditions: at 1 µM
# [6] = target: T1, Tyrosine-protein kinase TXK (Homo sapiens) (UniProt P42681); conditions: at 0.1 µM
# T1 sequence (whole entry): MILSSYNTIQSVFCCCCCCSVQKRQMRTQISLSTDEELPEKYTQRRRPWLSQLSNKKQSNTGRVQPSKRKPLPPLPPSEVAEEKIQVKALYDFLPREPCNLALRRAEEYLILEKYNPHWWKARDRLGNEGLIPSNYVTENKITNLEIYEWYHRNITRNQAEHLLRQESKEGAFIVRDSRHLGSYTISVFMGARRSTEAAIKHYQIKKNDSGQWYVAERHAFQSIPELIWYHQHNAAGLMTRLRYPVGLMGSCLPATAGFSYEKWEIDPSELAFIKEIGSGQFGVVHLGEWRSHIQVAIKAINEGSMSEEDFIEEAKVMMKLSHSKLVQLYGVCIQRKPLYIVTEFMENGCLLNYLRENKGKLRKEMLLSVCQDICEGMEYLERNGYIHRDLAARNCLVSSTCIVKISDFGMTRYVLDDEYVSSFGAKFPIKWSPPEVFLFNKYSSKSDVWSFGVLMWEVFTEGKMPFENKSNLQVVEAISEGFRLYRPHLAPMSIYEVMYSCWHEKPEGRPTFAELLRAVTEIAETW
# [7] = target: T1, Tyrosine-protein kinase TXK (Homo sapiens); conditions: at 1 µM
# [8] = target: Non-receptor tyrosine-protein kinase TYK2 (Homo sapiens) (UniProt P29597); conditions: at 0.1 µM;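 further: each value is a mean of the inhibition readings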
# [9] = target: T2, Dual specificity protein kinase TTK (Homo sapiens) (UniProt P33981); conditions: at 1 µM;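 further: reported figures are mean TTK inhibition at 1 µM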
# T2 sequence (whole entry): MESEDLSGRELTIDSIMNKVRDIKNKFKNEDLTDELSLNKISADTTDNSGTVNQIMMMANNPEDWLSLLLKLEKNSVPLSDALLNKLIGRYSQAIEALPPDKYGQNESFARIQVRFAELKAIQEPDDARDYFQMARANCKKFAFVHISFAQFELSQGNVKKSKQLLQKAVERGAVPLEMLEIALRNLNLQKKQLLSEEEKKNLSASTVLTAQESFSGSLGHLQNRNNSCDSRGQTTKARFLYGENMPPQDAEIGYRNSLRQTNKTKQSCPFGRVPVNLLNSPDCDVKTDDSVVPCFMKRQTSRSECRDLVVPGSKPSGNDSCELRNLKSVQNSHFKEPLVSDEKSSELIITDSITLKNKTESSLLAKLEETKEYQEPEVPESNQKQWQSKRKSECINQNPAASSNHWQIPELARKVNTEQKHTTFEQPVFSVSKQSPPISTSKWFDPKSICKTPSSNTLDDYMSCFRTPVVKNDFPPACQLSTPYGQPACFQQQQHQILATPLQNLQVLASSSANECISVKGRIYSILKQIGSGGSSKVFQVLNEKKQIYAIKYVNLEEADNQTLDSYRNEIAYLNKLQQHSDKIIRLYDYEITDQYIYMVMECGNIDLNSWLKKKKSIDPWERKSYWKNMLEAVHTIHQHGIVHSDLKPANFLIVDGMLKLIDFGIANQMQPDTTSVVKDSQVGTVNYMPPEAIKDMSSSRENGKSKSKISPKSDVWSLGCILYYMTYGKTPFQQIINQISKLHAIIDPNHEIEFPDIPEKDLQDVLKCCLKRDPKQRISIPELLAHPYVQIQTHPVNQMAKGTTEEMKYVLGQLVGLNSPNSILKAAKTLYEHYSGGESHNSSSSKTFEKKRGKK
# [10] = target: T3, Aurora kinase A (Homo sapiens) (UniProt O14965); conditions: at 0.1 µM
# T3 sequence (whole entry): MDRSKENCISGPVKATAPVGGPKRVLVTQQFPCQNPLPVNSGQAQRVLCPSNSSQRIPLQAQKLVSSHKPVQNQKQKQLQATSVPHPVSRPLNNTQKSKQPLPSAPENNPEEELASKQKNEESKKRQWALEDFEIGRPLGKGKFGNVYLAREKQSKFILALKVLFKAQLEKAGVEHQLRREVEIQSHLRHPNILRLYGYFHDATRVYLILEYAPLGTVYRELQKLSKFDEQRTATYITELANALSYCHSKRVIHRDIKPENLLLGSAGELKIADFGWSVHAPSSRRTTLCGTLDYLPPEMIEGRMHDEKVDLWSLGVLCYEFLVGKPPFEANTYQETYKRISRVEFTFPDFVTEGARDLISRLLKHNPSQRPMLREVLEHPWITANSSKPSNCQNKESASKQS
# [11] = target: T3, Aurora kinase A (Homo sapiens); conditions: at 1 µM
# [12] = target: Aurora kinase B (Homo sapiens) (UniProt Q96GD4); conditions: at 0.1 µM
# Chain of Aurora kinase B (Homo sapiens) (Q96GD4 whole entry): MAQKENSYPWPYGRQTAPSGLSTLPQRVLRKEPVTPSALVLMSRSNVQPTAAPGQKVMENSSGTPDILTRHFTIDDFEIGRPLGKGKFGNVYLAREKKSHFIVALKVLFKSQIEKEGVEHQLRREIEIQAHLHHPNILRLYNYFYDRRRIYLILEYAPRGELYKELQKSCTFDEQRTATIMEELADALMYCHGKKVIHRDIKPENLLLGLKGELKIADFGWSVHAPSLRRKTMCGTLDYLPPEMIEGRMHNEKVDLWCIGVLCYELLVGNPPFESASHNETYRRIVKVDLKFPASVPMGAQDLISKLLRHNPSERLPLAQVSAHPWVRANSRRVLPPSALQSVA
# [13] = target: Aurora kinase B (Homo sapiens) (UniProt Q96GD4); conditions: at 1 µM
# [14] = target: T4, Aurora kinase C (Homo sapiens) (UniProt Q9UQB9); conditions: at 0.1 µM
# T4 sequence (whole entry): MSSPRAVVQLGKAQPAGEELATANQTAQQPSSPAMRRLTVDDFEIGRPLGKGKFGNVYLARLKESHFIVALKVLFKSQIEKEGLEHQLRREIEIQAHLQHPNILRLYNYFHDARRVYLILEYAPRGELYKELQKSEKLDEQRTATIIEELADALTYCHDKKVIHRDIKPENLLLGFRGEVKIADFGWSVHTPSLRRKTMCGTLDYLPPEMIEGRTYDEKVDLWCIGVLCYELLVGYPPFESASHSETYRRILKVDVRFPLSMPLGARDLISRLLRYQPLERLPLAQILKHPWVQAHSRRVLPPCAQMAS
# [15] = target: T4, Aurora kinase C (Homo sapiens); conditions: at 1 µM
# [16] = target: Serine/threonine-protein kinase 10 (Homo sapiens) (UniProt O94804); conditions: at 0.1 µM
# Chain of Serine/threonine-protein kinase 10 (Homo sapiens) (O94804 whole entry, looked up): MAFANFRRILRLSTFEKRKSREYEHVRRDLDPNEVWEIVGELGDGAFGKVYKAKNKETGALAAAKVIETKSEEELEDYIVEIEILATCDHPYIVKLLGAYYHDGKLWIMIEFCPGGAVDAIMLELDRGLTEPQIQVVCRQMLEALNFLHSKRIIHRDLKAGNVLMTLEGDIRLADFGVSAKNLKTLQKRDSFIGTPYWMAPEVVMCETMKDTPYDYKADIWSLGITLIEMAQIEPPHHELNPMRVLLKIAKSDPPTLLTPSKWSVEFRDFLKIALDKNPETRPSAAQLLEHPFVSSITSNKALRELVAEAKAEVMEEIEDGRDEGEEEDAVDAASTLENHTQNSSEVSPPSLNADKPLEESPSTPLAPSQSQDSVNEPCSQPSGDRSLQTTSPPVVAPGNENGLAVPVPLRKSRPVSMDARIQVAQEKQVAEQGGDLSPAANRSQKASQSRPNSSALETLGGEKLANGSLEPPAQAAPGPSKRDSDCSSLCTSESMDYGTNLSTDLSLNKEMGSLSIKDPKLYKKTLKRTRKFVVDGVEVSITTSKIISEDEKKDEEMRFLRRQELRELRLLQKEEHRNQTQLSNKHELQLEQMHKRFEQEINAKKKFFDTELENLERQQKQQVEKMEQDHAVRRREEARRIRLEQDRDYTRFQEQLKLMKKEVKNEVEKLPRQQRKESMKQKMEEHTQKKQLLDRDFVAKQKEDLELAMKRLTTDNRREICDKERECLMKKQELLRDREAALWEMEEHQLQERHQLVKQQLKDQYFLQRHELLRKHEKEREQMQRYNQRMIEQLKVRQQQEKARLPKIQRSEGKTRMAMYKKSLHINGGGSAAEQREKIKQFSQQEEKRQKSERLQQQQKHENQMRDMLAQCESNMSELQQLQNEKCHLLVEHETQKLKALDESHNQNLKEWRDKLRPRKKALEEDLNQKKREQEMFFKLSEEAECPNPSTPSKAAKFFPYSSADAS
# [17] = target: Serine/threonine-protein kinase 10 (Homo sapiens) (UniProt O94804); conditions: at 1 µM
# [18] = target: T5, Mitogen-activated protein kinase kinase kinase kinase 2 (Homo sapiens) (UniProt Q12851); conditions: at 0.1 µM
# T5 sequence (whole entry): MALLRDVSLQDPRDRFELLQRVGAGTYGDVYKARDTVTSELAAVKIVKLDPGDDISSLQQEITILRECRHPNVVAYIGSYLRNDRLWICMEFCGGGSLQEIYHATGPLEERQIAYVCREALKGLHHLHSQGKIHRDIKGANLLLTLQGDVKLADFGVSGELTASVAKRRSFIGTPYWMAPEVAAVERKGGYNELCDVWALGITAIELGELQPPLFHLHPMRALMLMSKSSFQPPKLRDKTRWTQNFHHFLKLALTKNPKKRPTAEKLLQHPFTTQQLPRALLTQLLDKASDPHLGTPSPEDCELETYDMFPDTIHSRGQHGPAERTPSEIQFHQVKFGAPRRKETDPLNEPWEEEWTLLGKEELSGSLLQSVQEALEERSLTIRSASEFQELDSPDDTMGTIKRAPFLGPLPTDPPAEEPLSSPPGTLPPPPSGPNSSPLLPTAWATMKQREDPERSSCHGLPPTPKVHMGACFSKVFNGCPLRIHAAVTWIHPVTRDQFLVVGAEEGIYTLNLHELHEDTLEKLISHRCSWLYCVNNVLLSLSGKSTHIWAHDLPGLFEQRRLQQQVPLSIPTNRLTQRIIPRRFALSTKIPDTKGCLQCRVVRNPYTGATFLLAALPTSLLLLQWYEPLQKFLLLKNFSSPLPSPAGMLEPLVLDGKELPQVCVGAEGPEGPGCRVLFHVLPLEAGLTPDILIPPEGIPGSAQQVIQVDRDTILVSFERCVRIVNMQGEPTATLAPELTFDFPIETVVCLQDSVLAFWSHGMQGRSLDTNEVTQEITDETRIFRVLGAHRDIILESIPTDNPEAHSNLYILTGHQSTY
# [19] = target: T5, Mitogen-activated protein kinase kinase kinase kinase 2 (Homo sapiens); conditions: at 1 µM
# [20] = target: Mitogen-activated protein kinase kinase kinase kinase 4 (Homo sapiens) (UniProt O95819); conditions: at 0.1 µM
# Chain of Mitogen-activated protein kinase kinase kinase kinase 4 (Homo sapiens) (O95819 2-1239 limits assumed): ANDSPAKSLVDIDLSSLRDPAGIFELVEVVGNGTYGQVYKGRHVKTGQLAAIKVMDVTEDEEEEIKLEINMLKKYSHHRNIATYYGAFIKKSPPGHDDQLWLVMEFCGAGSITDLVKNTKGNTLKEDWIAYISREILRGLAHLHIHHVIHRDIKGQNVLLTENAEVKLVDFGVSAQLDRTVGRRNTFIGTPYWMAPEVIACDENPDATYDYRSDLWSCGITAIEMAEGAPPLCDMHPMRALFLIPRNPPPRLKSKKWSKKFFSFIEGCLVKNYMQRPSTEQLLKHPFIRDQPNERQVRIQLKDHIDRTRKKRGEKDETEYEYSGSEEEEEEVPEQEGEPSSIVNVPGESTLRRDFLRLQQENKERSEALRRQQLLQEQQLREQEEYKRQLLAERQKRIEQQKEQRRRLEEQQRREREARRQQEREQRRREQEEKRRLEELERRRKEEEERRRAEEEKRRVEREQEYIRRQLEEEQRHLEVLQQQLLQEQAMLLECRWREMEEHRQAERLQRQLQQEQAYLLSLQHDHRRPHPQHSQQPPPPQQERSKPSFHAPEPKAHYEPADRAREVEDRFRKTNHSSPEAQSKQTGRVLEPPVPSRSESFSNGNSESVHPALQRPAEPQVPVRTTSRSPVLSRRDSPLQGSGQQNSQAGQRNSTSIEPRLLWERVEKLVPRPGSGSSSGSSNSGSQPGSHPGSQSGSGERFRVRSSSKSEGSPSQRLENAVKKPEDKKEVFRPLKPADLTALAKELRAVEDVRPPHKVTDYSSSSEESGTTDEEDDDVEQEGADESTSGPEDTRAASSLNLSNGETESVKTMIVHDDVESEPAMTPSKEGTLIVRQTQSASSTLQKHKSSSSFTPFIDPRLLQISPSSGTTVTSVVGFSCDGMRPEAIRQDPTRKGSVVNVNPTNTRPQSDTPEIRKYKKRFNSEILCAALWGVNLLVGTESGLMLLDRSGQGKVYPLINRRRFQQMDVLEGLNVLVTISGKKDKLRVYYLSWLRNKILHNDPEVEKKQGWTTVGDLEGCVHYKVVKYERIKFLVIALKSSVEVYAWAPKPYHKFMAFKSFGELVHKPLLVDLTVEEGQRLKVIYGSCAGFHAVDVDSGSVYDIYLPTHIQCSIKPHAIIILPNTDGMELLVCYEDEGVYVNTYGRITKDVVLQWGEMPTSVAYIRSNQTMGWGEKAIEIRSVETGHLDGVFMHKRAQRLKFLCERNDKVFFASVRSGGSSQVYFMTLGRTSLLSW
# Chain of BDNF/NT-3 growth factors receptor (Homo sapiens) (Q16620 32-822 limits assumed): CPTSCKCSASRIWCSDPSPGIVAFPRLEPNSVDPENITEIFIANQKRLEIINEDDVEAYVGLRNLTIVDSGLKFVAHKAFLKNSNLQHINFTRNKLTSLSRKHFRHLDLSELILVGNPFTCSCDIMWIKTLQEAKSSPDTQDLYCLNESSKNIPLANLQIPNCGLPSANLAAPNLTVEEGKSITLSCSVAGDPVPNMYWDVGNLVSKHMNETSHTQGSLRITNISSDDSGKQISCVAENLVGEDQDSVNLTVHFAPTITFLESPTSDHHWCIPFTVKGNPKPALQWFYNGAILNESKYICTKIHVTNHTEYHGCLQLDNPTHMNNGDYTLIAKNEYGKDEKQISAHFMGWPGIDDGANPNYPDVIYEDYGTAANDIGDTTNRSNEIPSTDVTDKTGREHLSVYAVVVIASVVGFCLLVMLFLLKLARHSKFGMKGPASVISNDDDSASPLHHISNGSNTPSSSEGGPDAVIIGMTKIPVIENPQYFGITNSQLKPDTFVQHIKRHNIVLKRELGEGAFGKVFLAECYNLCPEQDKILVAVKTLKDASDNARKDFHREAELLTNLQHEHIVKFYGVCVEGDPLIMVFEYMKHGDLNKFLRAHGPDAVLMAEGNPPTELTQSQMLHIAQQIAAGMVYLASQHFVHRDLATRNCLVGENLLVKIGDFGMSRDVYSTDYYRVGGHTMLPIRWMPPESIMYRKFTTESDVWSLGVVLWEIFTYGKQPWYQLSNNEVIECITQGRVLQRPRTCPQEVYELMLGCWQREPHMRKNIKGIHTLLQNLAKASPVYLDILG
# Chain of High affinity nerve growth factor receptor (Homo sapiens) (P04629 33-796 limits assumed): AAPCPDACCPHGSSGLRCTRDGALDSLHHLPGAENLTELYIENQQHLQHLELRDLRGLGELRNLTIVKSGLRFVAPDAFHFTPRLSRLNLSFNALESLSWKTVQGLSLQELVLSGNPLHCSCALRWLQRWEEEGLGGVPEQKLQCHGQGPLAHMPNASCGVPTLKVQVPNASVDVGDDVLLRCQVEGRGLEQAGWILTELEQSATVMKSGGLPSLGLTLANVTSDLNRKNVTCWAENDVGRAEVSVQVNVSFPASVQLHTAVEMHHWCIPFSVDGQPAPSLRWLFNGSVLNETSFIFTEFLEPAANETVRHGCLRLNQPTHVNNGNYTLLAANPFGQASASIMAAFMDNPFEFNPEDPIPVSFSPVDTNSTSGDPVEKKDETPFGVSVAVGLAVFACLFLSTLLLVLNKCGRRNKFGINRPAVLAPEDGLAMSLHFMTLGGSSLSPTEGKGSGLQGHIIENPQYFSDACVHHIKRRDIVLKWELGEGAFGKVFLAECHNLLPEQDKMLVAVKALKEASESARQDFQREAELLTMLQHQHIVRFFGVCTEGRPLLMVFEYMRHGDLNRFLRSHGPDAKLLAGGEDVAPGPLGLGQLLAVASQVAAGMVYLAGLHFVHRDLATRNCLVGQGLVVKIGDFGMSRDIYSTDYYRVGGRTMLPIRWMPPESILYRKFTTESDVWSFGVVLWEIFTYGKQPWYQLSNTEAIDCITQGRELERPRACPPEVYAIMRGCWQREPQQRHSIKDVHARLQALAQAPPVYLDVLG
Compound,inhibition [1] [%],inhibition [2] [%],inhibition [3] [%],inhibition [4] [%],inhibition [5] [%],inhibition [6] [%],inhibition [7] [%],inhibition [8] [%],inhibition [9] [%],inhibition [10] [%],inhibition [11] [%],inhibition [12] [%],inhibition [13] [%],inhibition [14] [%],inhibition [15] [%],inhibition [16] [%],inhibition [17] [%],inhibition [18] [%],inhibition [19] [%],inhibition [20] [%]
Cc1ccc(Nc2ccnc(Nc3cccc(C(N)=O)c3)n2)cc1O,6.07,4.59,21.6,3.13,11.5,10.1,43.7,-1.77,16.3,14.3,73.4,6.44,42.6,8.25,85.4,7.05,38.9,2.07,8.97,6.53
CCn1c(-c2nonc2N)nc2ccc(F)cc21,2.84,4.03,4.23,3.74,4.75,1.94,0.47,-3.66,11.6,3.17,4.08,1.24,7.81,1.48,-2.72,9.56,13.5,1.16,2.01,4.2
Cc1ccc2c(-c3ccnc(Nc4ccc5c(c4)OCCO5)n3)c(-c3ccc(C(F)(F)F)cc3)nn2n1,-4.22,-1.22,0.09,3.63,-0.97,-1.11,2.6,-0.28,4.26,3.93,0.25,-0.46,-2.36,0.45,1.78,3.03,5.81,1.07,2.41,0.41
COc1cccc(-n2ncc3c(N/N=C/c4ccc(S(C)(=O)=O)cc4)ncnc32)c1,5.3,6.69,19.3,6.62,22.3,0.02,12.4,-0.06,–,6.42,28.4,9.58,42.4,0.72,12.2,6.63,16.3,0.47,0.9,16.2
COc1cc(Nc2nccc(-c3cnn4ncccc34)n2)cc(OC)c1,26.7,5.6,39.5,9.63,45.6,5.79,31.4,4.29,15.4,20.9,94.2,20.5,71,–,94.4,5.8,27.3,28.5,72.7,26.1
COC(=O)c1cncc(/C=C/c2c(C)cc(O)cc2C)c1,0.47,2.4,4.35,2,6.12,4.44,22.5,-4.1,1.18,2.33,8.18,2.38,9.6,2.3,-1.31,5.36,26.2,0.34,4.75,3.73
Cc1ccc(O)cc1Nc1ccnc2ccc(S(C)(=O)=O)cc12,2.38,3.22,5.52,6.41,7.31,81,83.8,-1.89,10,1.96,6.17,2.16,5.99,0.93,-0.69,8.9,36.7,5.18,31,8.02
